Measured values taken from PubChem BioAssay (NCI).
The panel holds about 83,000 compounds, 20% with a hit somewhere; the sample as a whole holds those more often.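 Single-concentration screen, 48 h exposure, 96-well plates. Endpoint: percent growth. Below 10 = active.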 A number with no mark means an inactive call. Activity calls are given as the source filed them.

Columns and labels:
Assay in all cases: NCI-60 one-dose screen, 48 h (100 = growth as untreated, 0 = no growth, -100 = all killed)
Conditions in all cases: 10 µM
[1] = tested on: SK-MEL-2 melanoma
[2] = tested on: EKVX NSCLC
[3] = tested on: SN12C renal
[4] = tested on: TK-10 renal
[5] = tested on: ACHN renal
[6] = tested on: CAKI-1 renal
[7] = tested on: A498 renal
[8] = tested on: CCRF-CEM leukemia
[9] = tested on: MOLT-4 leukemia
[10] = tested on: RPMI-8226 leukemia
[11] = tested on: OVCAR-8 ovarian
[12] = tested on: OVCAR-5 ovarian
[13] = tested on: OVCAR-4 ovarian
[14] = tested on: SK-OV-3 ovarian
[15] = tested on: IGROV1 ovarian
[16] = tested on: OVCAR-3 ovarian
[17] = tested on: HS 578T breast
[18] = tested on: NCI/ADR-RES ovarian
[19] = tested on: UO-31 renal
[20] = tested on: SR leukemia

| SMILES | growth [1] | growth [2] | growth [3] | growth [4] | growth [5] | growth [6] | growth [7] | growth [8] | growth [9] | growth [10] | growth [11] | growth [12] | growth [13] | growth [14] | growth [15] | growth [16] | growth [17] | growth [18] | growth [19] | growth [20] |
| --- | --- | --- | --- | --- | --- | --- | --- | --- | --- | --- | --- | --- | --- | --- | --- | --- | --- | --- | --- | --- |
| COc1ccc2nc(Cl)c(-c3cc(-c4ccccc4)nc(=O)[nH]3)cc2c1 | 93.3% | 73.3% | 42.9% | 96.9% | 79% | 74.2% | 104% | 16.4% | -11.4% (active) | -14.7% (active) | 11.3% | 93.1% | 85.3% | 108% | 78.2% | 16.6% | 77.3% | 6.75% (active) |  |  |
| CCCCCCCCCCCCCCCCCCCC(=O)NCCc1c[nH]c2ccc(OC(=O)CCCC(=O)OCCOOCCOOCCOOCCOOCCOOCCOOCCOOCCOOCCOOCCOOCCOOCCOC)cc12 | 78.1% | 83.1% | 17.4% | 120% | 59.9% | 73.7% | 116% |  | -4.66% (active) |  |  |  |  |  |  |  |  |  | 45.4% |  |
| CONC[C@]1(C)C=C2C(=O)[C@](C)(O)C3(CC3)C(C)=C2[C@H]1O | -100% (active) | -45.3% (active) | -6.45% (active) | 7.09% (active) | -25.7% (active) | -0.623% (active) | -29.7% (active) | 4.58% (active) |  | 54.3% | -6.95% (active) |  | -17.4% (active) | -14.4% (active) | -15.4% (active) | -20.4% (active) | -12.4% (active) | -58.3% (active) | -24.8% (active) |  |
| CCCCCCCCCCCCCCCCCCCC(=O)NCCc1c[nH]c2ccc(OC(=O)NOCCOCCOCCOCCOCCOCCOCCOCCOCCOCCOCCOCCOCCOCCOCCOCCOCCOCCOCCOCCOCCOCCOC)cc12 | -68.5% (active) | 35.6% | -17.4% (active) | 51.2% | 40.7% | 7.27% (active) | 63.1% |  | -11.7% (active) | -29.5% (active) | 7.17% (active) | -5.89% (active) | 29.8% | -10.1% (active) | 18.9% | 11.8% | -18.9% (active) | 89.3% | 61.8% |  |
| O=C(c1ccc(Cl)cc1)C1[C@H](c2ccccc2Br)[C@@H](c2ccccc2)NC12C(=O)Nc1ccc(Br)cc12 (stereo partly specified) | -51% (active) | 14.7% | -63.5% (active) | 23.9% | 11.9% | 8.82% (active) | 74.5% | 5.86% (active) |  | 7% (active) |  | 19.2% | 23.2% | 36.2% | 21.2% | -8.88% (active) | 12% | -67% (active) | 13.5% |  |
| N[C@@H](CSSC[C@H](N)C(=O)Nc1ccc(OCC2CCCC2)cc1)C(=O)Nc1ccc(OCC2CCCC2)cc1 | -93% (active) | -90.2% (active) | -98.5% (active) | -95.5% (active) | -100% (active) | -99.1% (active) | -85.4% (active) | -60.5% (active) |  | -57.3% (active) | -59.8% (active) |  | -96.9% (active) | -97.9% (active) | -92.1% (active) | -86.5% (active) | -61.7% (active) |  | -100% (active) |  |
| O=C1Nc2cc(Cl)ccc2/C1=C/c1ccc(OCc2ccc(Br)cc2F)cc1 | -47.2% (active) | -13.7% (active) | -48.2% (active) | -54.8% (active) | -79.9% (active) | -59% (active) | -46.4% (active) | 5.01% (active) | 10.3% | 0.87% (active) | -79.6% (active) | 25.2% | -53.8% (active) | -20.3% (active) | -41.9% (active) | -82.1% (active) | -16.8% (active) | -71% (active) |  |  |
| CN1CCN(c2ccc(Nc3nc(N4CCN(S(=O)(=O)c5ccc(Cl)cc5)CC4)c4sccc4n3)cc2)CC1 | 79.4% | 62.1% | 91.9% | 85.9% | -64.4% (active) | 7.7% (active) | 125% | 1.87% (active) |  | -23.6% (active) |  | -80.9% (active) | -82.6% (active) | 116% | 84.3% | -34.9% (active) | 83.9% | 16.1% | 64.2% |  |
| CC(=O)Nc1nc(-c2ccc(N3CCN(C)CC3)c(NS(=O)(=O)c3cccc4c(N(C)C)cccc34)c2)cs1 | 65.3% | 69.9% | 75.6% | 84.3% | 60.7% | 66.5% | 117% | 8.38% (active) |  | 6.29% (active) | 76.7% | 83.4% | 68.8% | 63.9% | 84.8% | 78.9% |  | 94.8% | 60% |  |
| COc1ccc(CCN2C(=O)/C(=C/c3csc(C#N)n3)SC2=S)cc1OC | 85.6% | 79.8% | 31.8% | 1.31% (active) | 8.31% (active) | 25.3% | 80% |  |  | -7.56% (active) | 69.2% | 116% | 66.3% | 107% | 90.7% | -17.7% (active) | 66.3% | 93.3% | 15.5% |  |
| CC(=C(c1ccc(OCCCN(C)C)cc1)c1ccc(OCCCN(C)C)cc1)c1ccccc1 | -86.5% (active) | -96.1% (active) | -96.8% (active) | -92% (active) | -99.2% (active) | -100% (active) | -86.4% (active) | -65.9% (active) |  | -54.4% (active) |  | -98.5% (active) | -96.9% (active) | -90.3% (active) | -95% (active) | -93.6% (active) | -71.2% (active) | -98.1% (active) | -99.9% (active) |  |
| Cc1ccc(-c2ccc(SCC(=O)Nc3ccc(Cl)c(C(F)(F)F)c3)nn2)cc1 | 12.8% | 36.7% | 35.2% | 59.8% | 43.4% | 41.7% | 80.3% | 19.8% | 8.91% (active) | 19.7% | 1.56% (active) | 39.1% | 62.4% | 46.6% | 30.1% | 2.46% (active) | 15.7% | -23.5% (active) |  |  |
| CCOC(=O)C1NN(c2ccc(S(N)(=O)=O)cc2)c2nc3nc(-c4cccs4)cc(-c4cccs4)c3c(=O)n21 (stereo unspecified) | 101% | 91.8% | 90.2% | 100% | 64.9% | 59.1% | 120% |  | 78.7% | 77.9% | 86.7% | 100% | 70.2% | 93.6% | 104% | 89.9% | 8.11% (active) |  | 82.9% |  |
| O=C(CN1CCN(c2ncnc3c2cnn3-c2ccccc2)CC1)Nc1nncs1 | 28% | -44.8% (active) | -54.7% (active) | -56.5% (active) | -87.5% (active) | -95.7% (active) | 49% |  | 3.73% (active) | -16.6% (active) | -21.4% (active) | -4.09% (active) | 13.6% | 28.1% | -41.8% (active) | -55.6% (active) | 3.92% (active) | -32.6% (active) | -97.2% (active) | -28.9% (active) |
| CCCCCc1ccc(S(=O)(=O)N(C(C)=O)c2cc(-c3csc(N(C)C(C)=O)n3)ccc2N2CCN(C)CC2)cc1 | 35.1% | 62.7% | 21.2% | 76.7% | 30.1% | 31.8% | 123% | -7.22% (active) |  | -24.8% (active) | 41.2% |  | 62% | 96% | 68.2% | 44.7% | 35.7% | 47.9% | 41.8% |  |
| COc1ccc(CCN2C(=O)/C(=C/c3csc(C#N)n3)SC2=S)cc1 | -0.186% (active) | 20% | -38.2% (active) | 13.3% | 4.4% (active) | -0.602% (active) | 61.4% |  | -11.2% (active) | -0.42% (active) | -5.34% (active) | 76.7% | 38.4% | 96.3% | 26.8% | -39% (active) | 16.9% |  | -43.9% (active) |  |
| CN1C(=O)/C(=C/c2nccs2)SC1=S | 96.9% | 80.7% | 75.8% | 162% | 88.1% | 72.9% | 109% |  | 98.8% | 97.2% | 91.5% | 95.6% | 84.1% | 105% | 63.8% | 114% | 86.5% | 93.5% | 78.7% | 52.3% |
| O=C(NC(=S)N1CCN(c2ncnc3c2cnn3-c2ccccc2)CC1)c1ccc(Cl)cc1 | 88.8% | 62.7% | 28.3% | 109% | 24.5% | 27.7% | 68.4% |  | 81.6% | 69.1% | 38.3% | 83.8% | 16.5% | 41.8% | 70.9% | 48.1% | 32.7% | 28.1% | 40% |  |
